For 88 molecules, inhibition results are on record in PubChem BioAssay AID449762 (Southern Research Specialized Biocontainment Screening …, 2010).

Structures are written as SMILES. Out of some 330,000 compounds screened, about 1,900 (0.58%) were called active. Not shown: some 4% with an inconclusive outcome. No stated cut-off is given here; in the data, inconclusive means inhibition above about 70% without an active follow-up result; inactive means below that. A selection follows. Potency and affinity values are given separately.

This assay in a line: M. tuberculosis growth inhibition, HTS (AID 449762).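 Further: bacterial growth assessed after seven days of incubation.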 The following applies: M. tuberculosis H37Rv growth inhibition, 7H9 media; at 25 µM; stronger effect = higher value.
For the molecule `C=C[C@@H]1c2cc(C)ccc2N(S(=O)(=O)c2ccc(C)cc2)[C@H](c2ccccc2)C1(C#N)C#N`, the inhibition was -12.5% (inactive).

In the case of `COc1cc(C)ccc1OCCOc1c(C)cccc1Cl`, the inhibition is 62.7% (inactive).

For `COc1cc(C)ccc1OCCOc1c(Cl)cc(Cl)cc1Cl`, the inhibition was -4.9% (inactive).

`CC(C)Oc1ccc(C(=O)NC(Cc2c[nH]c3ccccc23)C(=O)NN)cc1` (stereo not drawn): the inhibition is 3.03% (inactive).

Regarding `CC(C)NC(=O)c1cnc(N2CCN(c3ccccn3)CC2)c2ccccc12`, the inhibition was -4.73% (inactive).

For the molecule `Cc1cc(Br)ccc1NC(=O)CN1CCN(c2ccccn2)CC1`, the inhibition is -1.24% (inactive).

Regarding `COc1ccccc1C(=O)Nc1ccc(Cc2ccncc2)cc1`, the inhibition was -0.58% (inactive).

On to `COc1ccc(Br)cc1C(=O)Nc1ccc(Cc2ccncc2)cc1`, for which the inhibition was -1.26% (inactive).

Take `O=C(NCCc1ccc(Cl)cc1)C1CCCN(c2ncnc3c2nc2n3CCCCC2)C1` (stereo not drawn): the inhibition is 29.1% (inactive).

In the case of `CC1CCCN(C(=O)c2ccc(-c3ccccc3Cl)o2)C1` (stereo not drawn), the inhibition is 27.8% (inactive).

As to `NC(=O)C1CCN(C(=O)c2ccc(-c3ccccc3Cl)o2)CC1`, the inhibition was -1.57% (inactive).

With `COCc1cc(C)nc(SCC[N+](C)(C)CC(=O)Nc2cccc(C)c2)c1C#N`, the inhibition is 10.4% (inactive).

Consider `CNc1nc2c(-c3ccc(Cl)cc3)nnn2c2ccccc12`, for which the inhibition was 8.01% (inactive).

As to `NNc1nc2c(-c3ccc(Cl)cc3)nnn2c2ccccc12`, the inhibition was -3.53% (inactive).

Take `CCC(C)CCN1C(Nc2ccccc2)=NC[C@@H]1CC(C)C` (stereo partly drawn): the inhibition was -0.75% (inactive).

In the case of `CN1C(C(=O)N2CCC3(CC2)OCCO3)=CC(c2ccc(F)cc2)=NS1(=O)=O`, the inhibition was 1.76% (inactive).

Turning to `Cc1nonc1OCCNc1ccc([N+](=O)[O-])c2cccnc12`, the inhibition is 2.82% (inactive).

For `Cc1nonc1OCCNCCNc1ccccc1[N+](=O)[O-]`, the inhibition is 5.53% (inactive).

With `C#CCOCCOCCOCCNc1nc(N2CCN(C(=O)C(CCC(=O)O)n3cc(C(N)CC(C)C)nn3)CC2)nc(N2CCN(C(=O)C(Cc3cc4ccccc4[nH]3)n3cc(C(N)Cc4ccc(O)cc4)nn3)CC2)n1` (stereo not drawn), the inhibition was 2.57% (inactive).

Turning to `C#CCOCCOCCOCCNc1nc(N2CCN(C(=O)[C@H](CCC(=O)O)n3cc(C(N)Cc4ccc(O)cc4)nn3)CC2)nc(N2CCN(C(=O)[C@H](Cc3cc4ccccc4[nH]3)n3cc(C(N)CC(C)C)nn3)CC2)n1` (stereo partly drawn), the inhibition is -1.44% (inactive).

Consider `CCCNC(=O)OCc1cccnc1Sc1ccc(C)cc1`, for which the inhibition was 3.87% (inactive).

Consider `CC(C)(C)OC(=O)N1CCC[C@H]1c1nnc(SCc2c(F)cccc2Cl)o1`, for which the inhibition was 5.9% (inactive).

`CCCNC(=O)c1ccc(-c2nc3ccccc3s2)s1`: the inhibition was 11% (inactive).

For the molecule `Cc1noc(C)c1COC(=O)c1ccc(-c2nc3ccccc3s2)s1`, the inhibition was -0.34% (inactive).

As for `CCCN(CC(=O)Nc1cc(Cl)ccc1Cl)C(=O)c1ccccn1`, the inhibition was -9.27% (inactive).

For the molecule `Cc1ccc(SCCN2CCC(NC(=O)OCc3ccccc3)CCC2=O)cc1` (stereo not drawn), the inhibition was -5.79% (inactive).

In the case of `O=C(NC1CCC(=O)N(CCSc2ccccc2)CC1)OCc1ccccc1` (stereo not drawn), the inhibition was 1.1% (inactive).

On to `COc1cc(C(C(=O)NCC2CCCO2)N(C(=O)Cn2nnc3ccccc32)c2ccc(C(C)=O)cc2)ccc1O` (stereo not drawn), for which the inhibition is -7.43% (inactive).

Turning to `CCCCNC(=O)C1CC(c2ccccc2[N+](=O)[O-])=NO1` (stereo not drawn), the inhibition is 0.43% (inactive).

With `CCOC(=O)c1ccc(CSc2nnc(N)s2)cc1`, the inhibition was 3.29% (inactive).

Take `CCOC(=O)CSc1nc(C2CC2)cc(-c2ccc(Cl)cc2)c1C#N`: the inhibition was -4.91% (inactive).

As for `Clc1ccc(-c2nnc(Sc3nc4ccccc4o3)c3ccccc23)cc1`, the inhibition was -4.13% (inactive).

In the case of `Cc1ccc(-c2nnc(Sc3nc4ccccc4o3)c3ccccc23)cc1`, the inhibition was -10.4% (inactive).

With `CCc1nc2cccnc2n1-c1ccc(CC(=O)O)cc1`, the inhibition was -1.43% (inactive).

In the case of `Fc1ccc(N2CCN(C(=S)NCc3ccco3)CC2)cc1`, the inhibition is 1.09% (inactive).

With `CC1CCCN(C(=S)SCC(=O)c2cc(Br)cc(Br)c2O)C1` (stereo not drawn), the inhibition is 1.93% (inactive).

Regarding `O=C(CSC(=S)N1CCCC1)c1ccccc1`, the inhibition is -7.15% (inactive).

On to `Cc1cc(NC(=O)CSc2n[nH]c(CC(C)C)n2)no1`, for which the inhibition is -10.9% (inactive).

As for `Cc1ncc(CN2CCC(n3nccc3NC(=O)c3ccccc3)CC2)s1`, the inhibition is -15.1% (inactive).

Turning to `CCn1cc2nc(SCC(=O)Nc3ccc(F)cc3F)n(Cc3ccccc3)c(=O)c2n1`, the inhibition was -4.3% (inactive).

In the case of `CN(C)CCCN(C(=O)c1ccc(Br)s1)c1nc2cc3c(cc2s1)OCCO3`, the inhibition is 9.92% (inactive).

Take `CN(C)CCCN(C(=O)c1cc2cc([N+](=O)[O-])ccc2s1)c1nc2cc3c(cc2s1)OCCO3`: the inhibition is -1.83% (inactive).

With `COc1ccc(C(C[N+](=O)[O-])c2c(-c3ccccc3)cc3ccccn23)cc1` (stereo not drawn), the inhibition was -3.56% (inactive).

For the molecule `COc1ccc(C(C[N+](=O)[O-])c2c(-c3ccccc3)cc3ccccn23)cc1OC` (stereo not drawn), the inhibition was -0.65% (inactive).

In the case of `Cc1cccc(Cn2c(SCC(=O)Nc3ccccc3)nc3c2c(=O)[nH]c(=O)n3C)c1`, the inhibition is -13.5% (inactive).

`CCCC(c1nnnn1CC1CCCO1)N1CCN(c2cc(Cl)ccc2C)CC1` (stereo not drawn): the inhibition was 1.1% (inactive).

Turning to `CCCCCCCc1nc2nc(C)c(Br)c(=O)n2[nH]1`, the inhibition is 8.34% (inactive).

On to `CCCn1c(SCC(=O)Nc2ccc3c(c2)OCCO3)nnc1-c1ccco1`, for which the inhibition was -7.16% (inactive).

On to `O=C(C[C@@H]1C/C=C\C[C@H](NC(=O)OCC2c3ccccc3-c3ccccc32)C(=O)OC[C@@H]2CCCN2C1=O)N[C@@H](CO)Cc1ccccc1`, for which the inhibition is 1.79% (inactive).

`O=C(C[C@H]1C/C=C\C[C@H](NC(=O)OCC2c3ccccc3-c3ccccc32)C(=O)OC[C@@H]2CCCN2C1=O)N[C@H](CO)Cc1ccccc1`: the inhibition was -0.02% (inactive).

With `Cc1occc1-c1nnc(SCC(=O)N(C)c2ccccc2)n1C`, the inhibition was -1.83% (inactive).

On to `CC(=O)c1ccc(OCC(O)COc2ccc(C(C)=O)cc2)cc1`, for which the inhibition was 6.86% (inactive).

For `CC(C)(c1ccccc1)c1ccc(OCC(O)CN2CCCC2)cc1` (stereo not drawn), the inhibition is 1.65% (inactive).

For `O=C(O)c1ccc(NC(=O)c2cccc(S(=O)(=O)Nc3ccc(C(=O)O)cc3)c2)cc1`, the inhibition was -1.83% (inactive).

Take `COc1ccccc1N1CCN(CC(=O)Nc2ccccc2C(=O)NCCc2ccccc2)CC1`: the inhibition was 33.8% (inactive).

With `O=C(CN1CCN(c2ccc(O)cc2)CC1)Nc1ccccc1C(=O)NCCc1ccccc1`, the inhibition is -9.61% (inactive).

For the molecule `COc1cc(NS(=O)(=O)c2cc3c(cc2C)NC(=O)CO3)cc(OC)c1`, the inhibition is -11.6% (inactive).

For `OC(COc1ccc(Cl)cc1Cl)Cn1ccnc1` (stereo not drawn), the inhibition was -1.41% (inactive).

Regarding `OC(Cn1ccnc1)c1ccc(Cl)cc1Cl` (stereo not drawn), the inhibition was -8.18% (inactive).

`CCOC(=O)C1=C(CC)Nc2ccccc2N/C1=N\S(=O)(=O)c1ccccc1OC`: the inhibition was -0.62% (inactive).

Take `CC1(C)Cc2c(sc(NC(=O)C(C)(C)C)c2C#N)C(C)(C)N1`: the inhibition is -3.46% (inactive).

Regarding `COc1cc(N=c2ssnc2Cl)cc(OC)c1OC`, the inhibition was -3.23% (inactive).

In the case of `Cc1ccc(N=c2ssnc2Cl)cc1`, the inhibition was 0.3% (inactive).

Consider `O=C(O)c1ccc(S(=O)(=O)N2CCC(n3nnc4cc(C(F)(F)F)ccc43)CC2)cc1`, for which the inhibition was 1.41% (inactive).

On to `C/C(=N\Nc1cc(Cl)nc(C)n1)c1ccccc1`, for which the inhibition is 5.34% (inactive).

Take `C/C(=N\Nc1cc(Cl)nc(C)n1)c1ccc(C)cc1`: the inhibition is 66.8% (inactive).

`Cc1ccc(S(=O)(=O)N2CCN(C(=O)COC(=O)/C=C/c3ccc(F)cc3)CC2)c(C)c1`: the inhibition was -1.22% (inactive).

`CCCOc1ccc(N2CC(C(=O)Nc3ccccc3C(=O)NC)CC2=O)cc1` (stereo not drawn): the inhibition was -2.1% (inactive).

For `O=C(CSc1ncnc2nc[nH]c12)c1ccccc1`, the inhibition was 9.21% (inactive).

On to `COc1ccc(C(=O)CSc2ncnc3nc[nH]c23)cc1`, for which the inhibition is -0.73% (inactive).

As for `O=C(c1ccc(Cl)cc1)C1CCN(C(=O)c2ccc(F)cc2)CC1`, the inhibition was 4.03% (inactive).

On to `Cc1cc(C)cc(OC(=O)CCN2C(=O)c3ccccc3C2=O)c1`, for which the inhibition is -5.68% (inactive).

Regarding `Cc1ccc(OC(=O)CN2C(=O)c3ccccc3C2=O)cc1C`, the inhibition is -4.28% (inactive).

Take `CC(C)c1ccc(OCC(=O)N(Cc2ccco2)C2CCS(=O)(=O)C2)cc1` (stereo not drawn): the inhibition was 11.8% (inactive).

Regarding `CCC(=O)N1CC(=O)Nc2ccc(F)cc2C1c1ccccc1` (stereo not drawn), the inhibition was -3.58% (inactive).

Consider `CC(C)NC(=O)N(C)C[C@H]1Oc2c(NC(=O)C3CC3)cccc2C(=O)N([C@H](C)CO)C[C@@H]1C`, for which the inhibition was 1.1% (inactive).

With `CCOc1cccc(N(C(=O)C2COc3ccccc3O2)C(C(=O)NC2CCCCC2)c2ccc(O)cc2)c1` (stereo not drawn), the inhibition is -4.43% (inactive).

Take `CC(C)CCNC(=O)C(c1ccc(O)cc1)N(Cc1cccs1)C(=O)C1COc2ccccc2O1` (stereo not drawn): the inhibition was 22.4% (inactive).

Take `CC(=O)N1CCOc2ccc(S(=O)(=O)N3CCC(C(=O)Nc4ccc(C)c(C)c4)CC3)cc21`: the inhibition was 5.83% (inactive).

`CC(Oc1ccc2c3c(c(=O)oc2c1)CCCC3)C(=O)NCc1ccccn1` (stereo not drawn): the inhibition was 33.2% (inactive).

In the case of `CC(Oc1cc2oc(=O)c3c(c2cc1Cl)CCC3)C(=O)NCc1ccccn1` (stereo not drawn), the inhibition is 31% (inactive).

As for `CCNc1cc(N2CCN(C)CC2)ccc1[N+](=O)[O-]`, the inhibition was -1.18% (inactive).

Regarding `COc1cccc(NC(=S)N2CCc3cc(OC)c(OC)cc3C2)c1`, the inhibition is 1.01% (inactive).

For `CCOc1ccc(S(=O)(=O)N(C)c2ccc(OCC(=O)NCc3ccc(C(=O)OC)cc3)cc2)cc1`, the inhibition is -3.45% (inactive).

Regarding `Cc1cccn2c(=O)c3cc(C(=O)NCCc4ccccc4)c(=N)n(CC4CCCO4)c3nc12` (stereo not drawn), the inhibition is 4.7% (inactive).

In the case of `FC(F)(F)c1cc(Cl)c2nc(-c3ccccc3)cn2c1`, the inhibition is 4.79% (inactive).

Regarding `O=C(Nc1ccccc1)N(C1=NCCC1)c1ccc(OC(F)F)cc1`, the inhibition is -0.82% (inactive).

Consider `COc1ccc(N(C(=O)Nc2ccc(Cl)cc2)C2=NCCC2)cc1`, for which the inhibition was 42.5% (inactive).
